# Data taken from PubChem BioAssay AID1259313 (Sanford-Burnham Center for Chemical Genomics, 2017).
# Among all 340,000 compounds or so, about 8,500 (2.5%) were called active. The list comes from a sample in which actives are over-represented; it also holds similar structures and randomly drawn compounds. Values without a mark were called inactive.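 Rule for the calls: active = melting temperature shift of at least 10% of the positive control shift, at one fixed dose; inactive = the rest.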
# Test system: Glutamate receptor ionotropic, NMDA 3A (GRIN3A) ligand-binding domain
# Test: NR3A LBD thermal stabilization by compounds – biophysical, differential scanning fluorimetry, uHTS, primary screen (AID 1259313)
# Conditions: at 25 µM, hits give high values, 0% = protein alone, 100% = glycine-bound protein
row,Compound,Tm shift relative to glycine control
1,O=C(O)C1C2CC2CN1C(=O)c1ccc(Cl)cc1Cl (stereo not drawn),-0.76%
2,Cc1ccc(NC(=O)Cc2nc(COC(=O)C(C)NS(=O)(=O)c3ccc(C)cc3)cs2)cc1 (stereo not drawn),-1.68%
3,CCCCSc1nc2c(c(=O)n1CC)SC(C)C2 (stereo not drawn),-2.48%
4,O=C(Nc1cccc(S(=O)(=O)NC2=NCCC2)c1)c1ccc(F)cc1F,0.09%
5,CCN(CC)Cc1c(C(=O)OC)nnn1-c1nonc1N,-0.56%
6,COc1cc(C(C)=O)ccc1OC(C)C(=O)Nc1ccc(S(=O)(=O)N2CCCC2)cc1 (stereo not drawn),1.81%
7,CN(CC(=O)Nc1ccc(OC(F)F)cc1)S(=O)(=O)/C=C/c1ccccc1,-9.87%
8,O=C(Cn1c2[n+](c3ccc(C(F)(F)F)cc31)CCCCC2)Nc1c(F)cccc1F,-0.45%
9,COc1cc(/C=N/O)cc(Br)c1OS(=O)(=O)c1ccc(C)cc1,-0.94%
10,CC(C)=CCCC1(C)C=Cc2c(ccc3c2[nH]c2cc(O)c(C)cc23)O1 (stereo not drawn),22.5% (active)
11,Cc1ccc(NC(=O)CN(C)Cc2ccc(F)cc2)c([N+](=O)[O-])c1,12.7% (active)
12,CCOC(=O)C1=CN(Cc2ccc(Br)cc2)S(=O)(=O)NC1C (stereo not drawn),-0.08%
13,CCOc1ccccc1Oc1cn[nH]c1-c1ccc(OC)cc1O,-4.92%
14,C/C(=N\N)c1c(-c2ccccc2)c2cc(Br)ccc2[nH]c1=O,-2.09%
15,Cc1cc(C)cc(NC(=O)CSc2ccccc2)c1,0.84%
16,COc1ccccc1NC(=O)Nc1nc(CC(=O)Nc2ccccc2F)cs1,27.7% (active)
17,CC1CN(CC(=O)NC(C)c2ccccc2)CC(C)O1 (stereo not drawn),-1.03%
18,CC1(C)Cc2c(sc(NC(=O)C(=O)N3CCOCC3)c2C#N)CO1,2.25%
19,Cc1ccc(NC(=O)CSc2nn3c(=O)c(C)nnc3s2)cc1Cl,-1.28%
20,O=C(NCCCN1CCOCC1)c1cn(-c2ccccc2)nc1-c1ccc(F)cc1,-0.58%

row,Compound,Tm shift relative to glycine control
1,O=C(COC(=O)c1ccco1)Nc1ccc(Cl)cn1,-4.19%
2,Cc1ccc(CNC(=O)CCNS(=O)(=O)c2ccc(Br)s2)cc1,0.52%
3,CCCOP(=O)(c1ccc(N(C)C)cc1)C(O)c1cc(OC)c(OC)c(OC)c1 (stereo not drawn),3.76%
4,COc1ccc(CC(=O)NCc2nnc(SCC(=O)Nc3nccs3)n2C)cc1,0.45%
5,COc1ccc(C)cc1Nc1n[n+](-c2ccccc2)c(-c2cccc(Cl)c2Cl)s1,4.85%
6,O=c1[nH]c(CSc2ncc(-c3ccc(F)cc3)n2Cc2ccco2)nc2ccccc12,-0.27%
7,NS(=O)(=O)c1ccc(Nc2nc(-c3ccccc3)cs2)cc1,15.5% (active)
8,COC(=O)[C@]1(Cc2ccccc2)N[C@H](CN(C)S(=O)(=O)c2ccc(OC(F)(F)F)cc2)[C@@H]2C(=O)N(C)C(=O)[C@@H]21,-3.1%
9,CCNc1nc(N)nc(-c2cc(Cl)ccc2OC)n1,1.29%
10,Cc1cc(=O)oc2cc(OC(C)C(=O)NCCc3ccc(S(N)(=O)=O)cc3)ccc12 (stereo not drawn),-2.25%
11,Cc1[nH]c2ccccc2c1C(=O)COC(=O)c1c(-c2ccccc2)noc1C,18.8% (active)
12,Cc1cc(C)nc(SCc2cn3c(C)cc(C)nc3n2)n1,-0.2%
13,CNC(=S)N/N=C/c1ccc(N2CCOCC2)s1,-0.99%
14,CC1=CC=CC2=N/C(=N\S(=O)(=O)c3ccc(F)cc3F)c3ccccc3CN12,-0.65%
15,O=C(COC(=O)c1c2c(nc3ccccc13)CCCC2)c1ccc(Br)s1,-4.51%
16,O=[N+]([O-])c1ccc(N/N=C/c2ccccc2)cc1,29.2% (active)
17,Cc1cccc(NC(=O)CCN2CC(C)CC(C)C2)c1 (stereo not drawn),-0.71%
18,O=C(N/N=C/c1c[nH]c2ccccc12)c1cc2ccccc2o1,28.7% (active)
19,COc1ccc(C2=NN(c3ccccc3)C(c3cccs3)C2)cc1 (stereo not drawn),0.58%
20,Cc1nc2ccccc2n1CC(=O)N/N=C/c1cccs1,-4.96%

row,Compound,Tm shift relative to glycine control
1,CCOc1ccc(NC(=O)c2cc(C)nc3ccccc23)cc1,-0.84%
2,N#Cc1ccccc1NC(=O)c1ccc2c(c1)OCO2,-0.66%
3,O=C(COC(=O)c1ccc(Cl)nc1)NCc1ccc2c(c1)OCO2,-1.93%
4,CS(=O)(=O)c1sc(C(=O)NC(=S)Nc2ccc(OC(F)(F)F)cc2)c2c1C=CCC2,11.4% (active)
5,COc1cc(/C=C/C(=O)OCC(=O)NC2CC2)cc(OC)c1OC,3.83%
6,Nn1c(SCc2ccccc2)nnc1C1CCCCC1,1.23%
7,O=C(OC12CC3CC(CC(C3)C1)C2)c1ccc(NCc2cc(O)ccc2O)cc1,33.5% (active)
8,C#CCO[C@@H]1C[C@H](n2cnc3c(=O)[nH]c(NC(=O)C(C)C)nc32)O[C@@H]1CO,0%
9,COC(=O)C1=C(Nc2ccc(C)cc2)C=C(C)C(C(=O)OC)C1c1ccc(F)cc1 (stereo not drawn),2.17%
10,CCOC(=O)c1c(-c2cccc(C)c2)csc1NC(=O)c1c(-c2ccccc2)noc1C,-0.48%
11,Cc1ccc(S(=O)(=O)N2CCCCC2)cc1NC(=O)CCNC(=O)c1ccccc1,10.2% (active)
12,COc1ccc(NC(=O)CS(=O)(=O)c2ccccc2)cc1,2.82%
13,Cc1ccc(S(=O)(=O)N2CCCCC2)cc1NC(=O)[C@@H]1CCCN1C(=O)c1cccs1,-0.43%
14,CCOc1cc(/C=N/O)cc(Br)c1OC,10.5% (active)
15,OC(C#CCN1CCOCC1)(c1ccccc1)C1CCCCC1 (stereo not drawn),0.88%
16,O=S(=O)(Nc1n[nH]c(C(F)(F)F)n1)c1ccccc1,-16.9%
17,COc1ccc(N2CCN(C(=O)[C@@H](NC(=O)c3cc(OC)cc(OC)c3)C(C)C)CC2)cc1,-0.58%
18,C=C(C)COc1ccc(-c2ncncc2-c2ccc(OC)cc2)c(O)c1,-1.75%
